An excerpt weighted towards active compounds, which were near 3% of everything screened.
D3 antag: antagonists of human D3 dopamine receptor. P35462. D3R cells, DiscoveRx beta-arrestin luminescence, antagonist mode; hits give low values. max response, negative = inhibition, %. 2.5% of 360,000 active. AID 652054; in the data active means max response below about -50%; inconclusive means no clear call, values can overlap the other calls; further: on the % scale 0 is the no-effect control and ±100 the full control effect
Target sequence (P35462 whole entry, looked up): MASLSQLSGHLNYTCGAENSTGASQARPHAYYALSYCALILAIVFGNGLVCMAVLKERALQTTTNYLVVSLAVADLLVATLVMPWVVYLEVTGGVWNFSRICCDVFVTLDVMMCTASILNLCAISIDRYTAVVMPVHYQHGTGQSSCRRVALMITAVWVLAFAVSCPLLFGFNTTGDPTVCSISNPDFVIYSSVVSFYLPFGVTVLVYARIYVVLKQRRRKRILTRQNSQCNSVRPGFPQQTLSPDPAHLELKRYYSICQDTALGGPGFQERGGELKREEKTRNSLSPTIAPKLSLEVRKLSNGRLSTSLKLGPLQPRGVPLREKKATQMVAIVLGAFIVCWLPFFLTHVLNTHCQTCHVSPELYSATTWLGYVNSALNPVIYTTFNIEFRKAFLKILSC
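Cells expressing the human receptor were seeded at 1500 cells/well, incubated overnight at 37 degrees C in 5% CO2, then exposed to library compounds with dopamine controls for 90 minutes at 37 degrees C before luminescent detection.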
GRP78 ERSR act: ER stress response induction in glioma. U87-MG GRP78 promoter luciferase reporter, 16 h. Potency, µM, without a hit: at the top dose activation, usual class: activators. 0.02% of 420,000 active; further: potency means the concentration at half of the fitted maximal effect; series mostly up to about 76 µM; % of control where 0% means no effect; nearly all actives have a fitted effect of over 35% in size
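Stably transfected U87-MG glioma cells carrying a GRP78-based luciferase sensor; 16 h compound incubation. Luminescence end-point read 10 min after Bright-Glo addition at room temperature.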
Nrf2 ARE act: Nrf2 pathway activation | AREc32 ARE-luciferase reporter (MCF7-derived line), luminescence, 24 h | Potency, µM (series often up to 46.1 µM), without a hit: at the top dose activation, actives largely listed as activators | 0.31% of 410,000 active | AID 624171; further: potency means the concentration at half of the fitted maximal effect; % of control where 0% means no effect; nearly all actives have a fitted effect of over 65% in size
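Nrf2 activation is followed as ARE-luciferase induction in the AREc32 line after one day of compound treatment; luminescence is read with Steady-Glo.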
D3 ag: D3 dopamine receptor (human) agonism; P35462; D3R DiscoveRx beta-arrestin cells, luminescence, 90 min; max activation, %; 0.58% of 410,000 active; AID 652048; in the data active means max activation above about 30%; further: 0% is about no effect
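Cells at 1500/well, incubated overnight, then treated with pinned compounds (dopamine as control) for 90 min at 37 degrees C. DiscoveRx reagent added for 30 - 60 minutes at room temperature; luminescence read.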
Numbers without * were called inactive; ? = inconclusive; . = not tested or not shown. Unless noted, the call rests on the fitted dose curve; in most records, active means well fitted curve in the direction sought with a large enough effect; inconclusive means small, poorly fitted or top-dose-only effect, or another doubt; inactive means no such curve, though single readings can be large; an effect the other way counts as inactive or inconclusive.

SMILES | D3 antag | GRP78 ERSR act | Nrf2 ARE act | D3 ag
COc1ccc(NC(=O)C2CCN(c3cc(-c4ccccc4)nc4ncnn34)CC2)cc1OC | 36 | 2% | 0% | 55*
COc1ccc(CCNC(=O)c2cc(-c3ccco3)on2)cc1OC | 12 | ? | ? | 11
Cc1cnc(SCC2CCCO2)nc1C1CCCN(Cc2nc(-c3ccccc3)cs2)C1 (centres undefined) | . | -3% | . | .
CCn1c(/C=C/c2ccccc2F)nc2ccccc2c1=O | 5 | 1% | 2.8µM* | 3
COc1cc(CN2c3ccc(Br)cc3C(=O)CS2(=O)=O)cc(OC)c1 | . | -1% | . | .
COc1cc(CN2CCC3(CCC(CNC(=O)c4cc(C)nn4C)O3)CC2)ccc1F (centres undefined) | . | 1% | . | .
NNc1nc(-c2ccccc2)cc(-c2ccccc2O)n1 | -100* | -1% | 0% | -86
COc1ccc(NC(=O)CC2C(=O)N(c3ccc(OC)cc3)C(=O)N2CCC2=CCCCC2)cc1 (centres undefined) | . | 5% | 1% | 3
CCCCCCCCNCCS(=O)(=O)NCc1ccccc1 | -81* | -4% | 0% | -41
c1ccc(N2CCN(CC3CCCCC3)CC2)cc1 | -75* | 2% | 2% | 8
Cc1c(-c2ccccc2)n(-c2ccccc2O)c2nc3c(c(=O)n(C)c(=O)n3C)n12 | . | 0% | -1% | 13
COc1ccc(C(C[N+](=O)[O-])C2(c3ccc(OC)c(OC)c3)C(=O)c3ccccc3C2=O)cc1 (centres undefined) | -82* | -13% | -3% | -19
Cc1oc(-c2ccccc2NC(=O)c2ccccc2)nc1CNC(=O)c1c(-c2ccccc2)noc1C | . | -2% | . | .
CCN1CCN(C(=O)N[C@H](C(=O)N[C@@H]2C(=O)N3[C@@H](C(=O)O)C(C)(C)S[C@@H]23)c2ccccc2)C(=O)C1=O | . | -2% | . | .
Cc1cc(C)c(S(=O)(=O)N2CCN(C(=O)c3ccc(-n4nc(C)c(Cl)c4C)cc3)CC2)c(C)c1 | -2 | 2% | 0% | 101*
COCCNCCCCOc1c(Cl)cc(C)cc1Br | -84* | -3% | -1% | -4
CC1CCN(C(=O)c2ncn(C)c2C(=O)N2CCC(C)CC2)CC1 | -51* | -3% | 0% | 13
Cc1ccc(-n2cccn2)c(CN2CCCC(C(=O)c3sccc3C)C2)c1 (centres undefined) | -76* | -5% | 6% | -14
COCCOC(=O)C1=C(C)NC(=O)N(C(C)=O)C1c1ccc(Cl)cc1 (centres undefined) | -102* | -2% | 0% | -7
COCCCNCCCOc1ccc(Cl)cc1C(C)(C)C | ? | -5% | 3% | -40
Clc1cccc(N2CCN(Cc3ccc(Br)o3)CC2)c1 | -60* | -4% | 0% | -27
Oc1ccc2ccccc2c1CN1CCN(c2ccccc2F)CC1 | -95* | -2% | 0% | -6
COc1ccccc1N1CCN(CCCNC(=O)Cn2ncc3c([nH]c4ccccc43)c2=O)CC1 | -108* | -2% | 0% | -22
COc1ccc(-c2nc(NC(=O)c3c(C)noc3C)sc2C)cc1 | 10 | -3% | 1% | 10
Cc1ccccc1OCc1nc2ccc(S(=O)(=O)N3CCOCC3)cc2[nH]1 | -14 | -2% | 0% | 13
SMILES | D3 antag | GRP78 ERSR act | Nrf2 ARE act | D3 ag
CCCOc1ccc(C2=CC(=O)C[C@H](c3ccc(OC)cc3)C2)cc1 | 51 | 1% | 6% | 36*
COC(c1ccc2c(c1)CN(C(=O)Cn1nc(C)c3ccccc3c1=O)CCO2)C1CCCCC1 (centres undefined) | . | -2% | . | .
Nc1c(Br)cc(Br)c2c1C(=O)c1c(cccc1S(=O)(=O)O)C2=O | -55* | -3% | 3% | -17
CC(C#N)(Nc1ccc(Cl)cc1)c1cccnc1 (centres undefined) | -61* | -4% | 0% | -18
COc1ccc(Cl)cc1Nc1nc(C)cc(=O)[nH]1 | -81* | 2% | 6% | -15
Cc1nc(-c2ccc(OCC(C)C)c(C#N)c2)sc1C(=O)O | . | -11% | . | -3
N#Cc1cn(CC(=O)N2CCc3ccccc3C2)c2ccccc12 | -53* | 2% | 0% | -10
Cc1cc(Br)ccc1OCCCCN1CCCCC1 | -51* | -6% | -1% | -12
N[C@@H](C(=O)N[C@H]1C(=O)N2C(C(=O)O)=C(Cl)CC[C@H]12)c1ccccc1 | . | 0% | . | .
Cn1ccc2c(-c3ccc(F)cc3)cc3c(c21)C1CCC3C1 (centres undefined) | 9 | -3% | 1% | 9
CCOC(=O)c1c(-c2ccccc2)csc1NC(=O)c1ccc(N2C(=O)CCC2=O)cc1 | 35 | -3% | 0% | 57*
O=C(NCC1Cc2cccc(-c3ncccn3)c2O1)c1cccc(-c2ccccc2F)c1 (centres undefined) | . | -5% | . | .
COc1ccc(Cl)cc1-c1n[nH]c(=S)o1 | -84* | -1% | 0% | -5
O=C(Nc1ccc(Cl)c(Cl)c1)N(Cc1c[nH]c2ccccc12)C1CCCCC1 | . | -1% | 5% | -4
CC(C)c1c(C(=O)NCc2cccnc2)cnn1-c1nccc(-c2cccs2)n1 | . | -1% | . | .
CC(C)Cc1nnc(NC(=O)CCC(=O)N2CCN(Cc3ccc(F)cc3)CC2)s1 | 2 | -2% | -2% | 1
C[C@@H](O[C@H]1OCCN(Cc2n[nH]c(=O)[nH]2)[C@H]1c1ccc(F)cc1)c1cc(C(F)(F)F)cc(C(F)(F)F)c1 | . | . | . | 14
Cc1ccccc1-c1nnc2c3ccccc3c(C)nn12 | 2 | 6% | ? | 1
O=C(NCCc1ccccc1)C1(c2ccccc2)CCCC1 | -2 | -2% | 0% | -4
O=C(/C(=N\Nc1ccc([N+](=O)[O-])cc1)Sc1nnnn1-c1ccccc1)c1ccccc1 | -82* | 2% | 8% | -13
c1cc(CN2CCCCC2)cc(OCCCNc2nc3ccccc3s2)c1 | -75* | -2% | 5% | -80
CC1CCN(c2oc(-c3ccc(OCc4ccccc4Cl)cc3)nc2C#N)CC1 | . | -4% | . | .
COc1ccc([C@H]2CC(=O)C=C(c3ccc(C(=O)O)cc3)C2)cc1OC | 2 | -3% | 0% | 31*
O=C(CCn1c(=O)oc2ccccc21)N1CCN(c2ccccc2F)CC1 | -9 | -2% | 0% | 31*
COc1ccc(Nc2nc(N)nc(CSc3nc(C)cc(C)n3)n2)cc1 | -61* | -5% | 5% | -11
CN(CC(=O)Nc1cccc(C#N)c1)Cc1ccc(Cl)cc1 | -74* | -5% | 0% | -18
Cc1nn2c3c(cnc2c1-c1ccc(Cl)cc1)C(=O)CC(c1ccco1)C3 (centres undefined) | -52* | -4% | ? | 0
CN(CC1CCN(CCc2cccc(C(F)(F)F)c2)CC1)C(=O)c1ccc(F)cc1 | -87* | 0% | 0% | -24
CN1CCN(Cc2ccc(Sc3ccc(Cl)cc3)c([N+](=O)[O-])c2)CC1 | -55* | -1% | 8% | -44

Screens as filed in PubChem BioAssay.
